Autofluor counter: counter-screen for toxin protease inhibitors: compound fluorescence; fluorescence intensity (concentration not given with the values); 3.1% of 360,000 active; compound autofluorescence counterscreen, microsphere flow cytometry; active compounds read high; AID 624483; in the data active = fluorescence intensity above about 16000; inconclusive = no clear call, values can overlap the other calls
BJeLR viability: kills HRASV12-expressing BJeLR cells; BJeLR (HRASV12) viability, CellTiter-Glo ATP luminescence, 48 h; inhibition, % (no concentration beside the values); 0.17% of 300,000 active; AID 1554; in the data active = inhibition above about 50%; inconclusive = no clear call, values can overlap the other calls
BoNT-A LC inh2: blocks Botulinum neurotoxin A light chain protease; multiplex microsphere protease substrate cleavage, flow cytometry; inhibition, % at 10 µM; 0.17% of 360,000 active; AID 588499
BH1578 lux ind: quorum light induction in luxS cqsA deficient V. cholerae. V. cholerae BH1578 lux reporter, luminescence, 6 h. activation, % at 18.7 µM. 0.16% of 350,000 active. AID 588436; in the data active = activation mostly above about 9.7%, no sharp cut-off; inconclusive = no clear call, values can overlap the other calls; inactive = mostly below about 3.7%
Anthrax LF prot: blocks Bacillus anthracis lethal factor protease; 0.12% of 360,000 active; AID 588501; P15917; inhibition, % at 10 µM; multiplex microsphere protease cleavage assay, LF
Target sequence (P15917 whole entry, looked up): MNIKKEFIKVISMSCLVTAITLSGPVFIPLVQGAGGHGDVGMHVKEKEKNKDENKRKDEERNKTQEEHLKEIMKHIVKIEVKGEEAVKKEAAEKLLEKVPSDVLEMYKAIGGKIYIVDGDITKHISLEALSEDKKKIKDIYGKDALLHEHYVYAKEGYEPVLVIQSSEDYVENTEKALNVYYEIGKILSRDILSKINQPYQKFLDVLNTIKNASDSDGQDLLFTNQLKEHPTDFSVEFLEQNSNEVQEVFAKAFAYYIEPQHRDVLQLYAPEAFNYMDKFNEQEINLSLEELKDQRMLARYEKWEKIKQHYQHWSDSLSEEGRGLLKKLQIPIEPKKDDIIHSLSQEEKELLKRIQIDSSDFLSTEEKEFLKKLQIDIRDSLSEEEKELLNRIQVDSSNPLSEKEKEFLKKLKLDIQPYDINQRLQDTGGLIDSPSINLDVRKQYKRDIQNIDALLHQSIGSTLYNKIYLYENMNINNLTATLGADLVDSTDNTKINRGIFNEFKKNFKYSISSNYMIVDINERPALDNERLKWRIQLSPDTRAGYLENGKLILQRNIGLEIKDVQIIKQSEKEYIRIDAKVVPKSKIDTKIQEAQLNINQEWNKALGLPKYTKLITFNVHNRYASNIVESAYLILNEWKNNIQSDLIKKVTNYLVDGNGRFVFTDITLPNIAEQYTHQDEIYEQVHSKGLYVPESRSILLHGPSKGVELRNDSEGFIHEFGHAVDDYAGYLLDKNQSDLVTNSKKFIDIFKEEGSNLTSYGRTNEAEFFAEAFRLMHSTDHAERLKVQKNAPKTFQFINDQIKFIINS
BoNT-F LC inh: inhibitors of Botulinum neurotoxin F light chain protease; Multiplex microsphere protease cleavage assay, flow cytometry; inhibition, % at 10 µM; 0.22% of 360,000 active; AID 588497; in the data active = inhibition above about 35%, passing the limit was not always enough; inconclusive = no clear call, values can overlap the other calls
Numbers stand for hits; n = inactive; u = inconclusive; x = no result shown. Only some compounds are listed: those with a hit (about 3.7% of all), similar ones and a draw of the others. Cut-off read from the data, not from the text of the source, unless noted: active = inhibition above about 30%; inconclusive = no clear call, values can overlap the other calls; inactive = below that.

SMILES	Autofluor counter	BJeLR viability	BoNT-A LC inh2	BH1578 lux ind	Anthrax LF prot	BoNT-F LC inh
CSc1ccccc1C(=O)NC1CCCCCC1	20204	n	n	n	n	n
O=C(Nc1nccs1)C1CC(=O)N(c2ccccc2Cl)C1 (configuration not stated)	23519	n	n	n	n	n
CCOC(=O)Cn1nnnc1CN(Cc1cccs1)Cc1cc2cc(C)ccc2[nH]c1=O	16529	n	n	n	n	n
CC(C)[C@H](NC(=O)NCc1ccc(Cl)cc1)C(=O)O	23334	n	n	n	n	n
CS(=O)(=O)c1ccc(C(=O)Nc2ccc(N3CCCCC3)cc2)c(Cl)c1	n	n	n	n	n	n
COc1ccc(CNC(=O)CN2C(=O)NC(C)(c3cccc(Br)c3)C2=O)cc1 (configuration not stated)	n	n	n	n	n	n
CC[N+]1(C)[C@@H]2CC[C@H]1CC(OC(=O)[C@H]1CCC(C(=O)OC3C[C@H]4CC[C@@H](C3)[N+]4(C)CC)(c3ccccc3)c3ccccc31)C2 (some centres not stated)	n	x	n	n	n	n
CC(C)[C@H](NC(=O)c1ccc(Cl)cc1Cl)C(=O)OCc1nc2ccsc2c(=O)[nH]1	n	x	n	n	n	n
CC(C)OC(=O)C(C#N)c1nc2ccccc2nc1N1CCCC1 (configuration not stated)	n	n	n	n	n	n
Cc1ccc(CNC(=O)C2CCCCC2C(=O)O)cc1 (configuration not stated)	21599	n	u	n	n	n
CCc1ccc(CCC(=O)Nc2ncc(Cc3ccccc3Cl)s2)o1	n	57	n	n	n	n
COc1ccccc1N1CCN(S(=O)(=O)CCNC(=O)c2cccs2)CC1	n	x	n	n	n	n
CN(NC(=O)Nc1ccc(Cl)cc1)c1c(Cl)c(Cl)nn1C	n	n	n	n	n	n
CC(=O)c1c(C(C)=O)c(C)n(NC(=O)c2cccnc2)c1C	n	n	n	n	n	n
O=C(O)c1ccc(/C=N/N2CCN(Cc3cccc4ccccc34)CC2)cc1	n	n	n	n	n	n
CCc1ccc(CNn2cnnc2SCC(=O)NC(C)(C)C)cc1	16664	n	n	n	n	n
COc1cc(C(C)=O)ccc1OCC(O)CNCC1(N2CCCCC2)CCCCC1 (configuration not stated)	n	n	n	n	n	n
O=C(NCc1ccc(Cl)c(Cl)c1)c1cc(C2CCCCN2C(=O)c2ccccn2)on1 (configuration not stated)	n	x	n	n	n	n
NC(=O)C1CCN(C(=O)CCC(=O)c2cccs2)CC1	n	x	n	n	n	n
N#CC1=C2SCN(Cc3ccco3)CN2C(=O)CC1c1c(F)cccc1Cl (configuration not stated)	n	n	n	n	n	n
CCc1ccccc1Nc1nc(N)nc(COC(=O)c2cccn2C)n1	21076	n	n	n	n	n
COC(=O)/C(=C(/F)Sc1cc(C)c(O)c(C)c1)C(F)(F)F	22354	n	n	n	n	n
O=C(Nc1ccc2c(c1)OCO2)c1cc(C2CCCCN2C(=O)c2ccc3c(c2)CCO3)on1 (configuration not stated)	n	x	n	n	n	n
CCOC(=O)c1ccc2c(c1)N(Cc1ccccc1C)C(=O)c1ccccc1S2=O (configuration not stated)	22107	n	n	n	n	n
CN(C)/C=C/C(=O)c1cnc(-c2ccccc2Cl)s1	n	n	n	n	n	n
SMILES	Autofluor counter	BJeLR viability	BoNT-A LC inh2	BH1578 lux ind	Anthrax LF prot	BoNT-F LC inh
Cn1c(=O)[nH]c2cc3ccccc3cc21	19393	n	u	n	n	n
Clc1ccc(N2COC3c4cccc5cccc(c45)C32)cc1 (configuration not stated)	22405	n	n	n	n	n
CC1(C)Cc2c(sc3nc(-c4cc5ccccc5o4)n(N)c(=O)c23)CO1	21859	n	u	n	n	n
CC(C)NC(=O)c1cccc(Cn2cc(Cl)cn2)c1	22543	n	n	n	n	n
O=C(c1cccc(Br)c1)N1CCCC1	23116	n	u	n	n	n
Cc1cc(C)n(-c2nc(NCCC(C)C)c3c4c(sc3n2)COC(C)(C)C4)n1	19196	n	n	n	n	n
COc1cccc(CN2CCN(C(=O)[C@H]3O[C@@H](n4cnc5c(N)ncnc54)[C@H](O)[C@@H]3O)CC2=O)c1	n	x	n	x	n	n
CC(=O)c1c(C(C)=O)c(C)n(NC(=O)c2ccccc2O)c1C	20975	n	u	n	n	n
Cc1ccc(-c2ccc(/C=N/N=C3/NC(=O)C(CC(=O)O)S3)o2)c([N+](=O)[O-])c1 (configuration not stated)	n	n	n	n	n	n
COc1ccccc1NC(=O)C1=C(C)Nc2ncnn2C1c1ccccc1C (configuration not stated)	x	n	x	n	x	x
CCOC(=O)c1cnc(-c2ccccc2)nc1N1CC(C)OC(C)C1 (configuration not stated)	n	n	n	n	n	n
N#CCSc1ccccc1NC(=O)CN1C(=O)C(=O)N(Cc2ccccc2)C1=O	n	x	n	x	n	n
Clc1ccc(-c2nnc(-c3ccccc3Cl)o2)cc1	17061	n	n	n	n	n
CCn1cc(C(=O)NCCc2ccccc2)c(=O)c2cc(S(=O)(=O)N(C)C)ccc21	n	n	n	n	n	n
CCCCC(=O)Nc1ccc(C(=O)NCC(=O)OC)cc1	22542	n	n	n	n	n
COc1ccc(CCNC(=O)C(=O)NCc2ccc(C(C)C)cc2)cc1OC	24221	n	u	n	n	n
O=C(NCc1ccccc1)c1cccc(OCC(=O)N2CCN(C(=O)c3ccco3)CC2)c1	20088	n	u	n	n	n
COc1ccc(NC(=O)c2nn(C34CC5CC(CC(C5)C3)C4)cc2[N+](=O)[O-])cc1	n	n	n	n	n	n
O=C(CCN1CCOCC1)c1ccccc1	n	n	n	n	n	n
COc1ccc(-c2ccnc3nc(-n4cccc4)nn23)cc1	20861	n	n	n	n	n
O=C(COC(=O)c1ccc2ncsc2c1)NCc1ccccc1Cl	n	x	u	n	n	n
CCOCCCNS(=O)(=O)c1ccc2c(c1)oc(=O)n2CC(=O)OCC	23318	n	n	n	n	n
Cc1cc(Cl)ccc1OCCCC(=O)N1CCN(C(=O)c2ccco2)CC1	21790	n	n	n	n	n
CCCCC(=O)Nc1ccc(C(=O)N2CCC(C(=O)OCC)CC2)cc1	23061	n	n	n	n	n
CCOC(=O)CNC(=O)Cn1cnc2c(nnn2-c2cccc(OC)c2)c1=O	n	n	n	n	n	n
O=C(c1ccco1)N1CCN(Cc2nc3ccccc3c(=O)n2-c2ccc(F)cc2)CC1	22917	n	n	n	n	n
Cc1ccc(CSc2ncn(-c3ccccc3)n2)cc1	24543	n	u	n	n	n
CC1(C)CC(=O)c2c(oc3cc(O)c(O)cc23)C1	17024	n	n	n	n	n
O=C1/C(=C/c2cccnc2)Oc2cc(OS(=O)(=O)c3ccc(Cl)cc3)ccc21	21029	n	n	n	n	n
COC(=O)c1cc(Cl)c(NC(=O)/C=C/c2ccc(Cl)cc2)cc1OC	20164	n	n	n	n	n
